In paper PMC7826789 (International Journal of Molecular Sciences, 2021):

Tests used:
Settings in all cases: Compound Concentration (nM):1000
[1] = test system: EPHB2
[2] = test system: EPHB3
[3] = test system: EPHB4
[4] = test system: EPHB6
[5] = test system: ERBB2
[6] = test system: ERBB3
[7] = test system: ERBB4
[8] = test system: T1, ERK1
T1 construct: gene MAPK3

[9] = test system: T2, ERK2
T2 construct: gene MAPK1

[10] = test system: T3, ERK3
T3 construct: gene MAPK6

[11] = test system: T4, ERK4
T4 construct: gene MAPK4

[12] = test system: T5, ERK5
T5 construct: gene MAPK7

[13] = test system: T6, ERK8
T6 construct: gene MAPK15

[14] = test system: ERN1
[15] = test system: T7, FAK
T7 construct: gene PTK2

[16] = test system: FER
[17] = test system: FES
[18] = test system: FGFR1
[19] = test system: FGFR2
[20] = test system: FGFR3(G697C)
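Also: KINOMEscan scanMAX binding as percent activity remaining versus control; lower means stronger binding.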

| SMILES | Percent Control [1] [%] | Percent Control [2] [%] | Percent Control [3] [%] | Percent Control [4] [%] | Percent Control [5] [%] | Percent Control [6] [%] | Percent Control [7] [%] | Percent Control [8] [%] | Percent Control [9] [%] | Percent Control [10] [%] | Percent Control [11] [%] | Percent Control [12] [%] | Percent Control [13] [%] | Percent Control [14] [%] | Percent Control [15] [%] | Percent Control [16] [%] | Percent Control [17] [%] | Percent Control [18] [%] | Percent Control [19] [%] | Percent Control [20] [%] |
| --- | --- | --- | --- | --- | --- | --- | --- | --- | --- | --- | --- | --- | --- | --- | --- | --- | --- | --- | --- | --- |
| CC1=C(C(=O)Nc2ccc3[nH]ncc3c2)C(c2ccc3ccccc3c2)CC(=O)N1 (stereo not shown) [GSK270822A] | 86 | 89 | 84 | 86 | 83 | 100 | 100 | 66 | 79 | 100 | 100 | 100 | 100 | 78 | 100 | 77 | 84 | 72 | 66 | 78 |
| COc1cc(/C=N/Nc2ncnc3[nH]ncc23)ccc1O [GW578748X] | 100 | 100 | 100 | 1.6 | 57 | 64 | 100 | 100 | 100 | 57 | 72 | 100 | 93 | 53 | 100 | 100 | 100 | 81 | 100 | 88 |
| CN1CCN(C(=O)c2ccc(NC(=O)Nc3ccc(N(C)c4ccnc(Nc5ccc(CS(C)(=O)=O)cc5)n4)cc3)cc2)CC1.Cl [GW830263A] | 76 | 100 | 85 | 4.3 | 100 | 85 | 77 | 100 | 100 | 100 | 100 | 100 | 25 | 25 | 36 | 46 | 67 | 100 | 99 | 100 |
| COc1cccc(-n2ncc3c(N/N=C/c4ccncc4)ncnc32)c1 [GW784752X] | 100 | 100 | 100 | 100 | 68 | 4.9 | 83 | 100 | 100 | 41 | 58 | 100 | 17 | 72 | 100 | 100 | 100 | 87 | 100 | 92 |
| COc1ccc2cc(-c3c(-c4ccncc4)nc(-c4ccc(S(C)(=O)=O)cc4C)n3C)ccc2c1 [SB-633825] | 91 | 80 | 73 | 74 | 12 | 84 | 22 | 91 | 95 | 42 | 74 | 89 | 100 | 74 | 85 | 77 | 81 | 73 | 73 | 86 |
| COc1ccccc1-c1cc(/C=C2\C(=O)Nc3ncc(Br)cc32)cc(Br)c1O [GW442130X] | 100 | 100 | 100 | 42 | 100 | 95 | 100 | 87 | 100 | 100 | 100 | 100 | 100 | 100 | 97 | 100 | 100 | 100 | 100 | 100 |
| CCS(=O)(=O)c1ccc(OC)c(Nc2ncc(-c3cccc(OC)c3)o2)c1 [GW580509X] | 100 | 100 | 100 | 3.3 | 77 | 54 | 100 | 100 | 100 | 100 | 100 | 100 | 100 | 76 | 100 | 100 | 100 | 39 | 58 | 31 |
| CC1=C(C(=O)Nc2ccc3[nH]ncc3c2)C(c2ccc(Cl)c(Cl)c2)CC(=O)N1 (stereo not shown) [GSK299115A] | 100 | 98 | 94 | 99 | 92 | 100 | 36 | 72 | 76 | 77 | 100 | 100 | 90 | 80 | 100 | 97 | 96 | 90 | 73 | 94 |
| COc1cc(C)c(N(C)C(=O)CN(C)C)cc1Nc1nc(Nc2cccc(F)c2C(N)=O)c2cc[nH]c2n1 [GSK2219385] | 100 | 93 | 100 | 74 | 94 | 57 | 86 | 65 | 100 | 90 | 92 | 100 | 95 | 100 | 100 | 91 | 97 | 100 | 82 | 88 |
| COc1cc(N2CCN(C(C)C)CC2)ccc1Nc1nc(Nc2ccc(F)cc2C(=O)NC[C@@H](O)CO)c2cc[nH]c2n1 [GSK1392956A] | 100 | 69 | 81 | 93 | 85 | 50 | 73 | 100 | 99 | 66 | 100 | 99 | 100 | 43 | 4.5 | 43 | 58 | 100 | 97 | 98 |
| Nc1ncnc2occ(-c3ccc(NC(=O)Nc4cc(C(F)(F)F)ccc4F)cc3)c12 [GW770249X] | 11 | 31 | 36 | 0.5 | 67 | 91 | 100 | 100 | 100 | 100 | 100 | 100 | 2.4 | 88 | 9.7 | 87 | 100 | 32 | 31 | 78 |
| COc1cc2ncnc(Nc3ccc4c(cnn4Cc4ccccc4)c3)c2cc1OC.Cl [GW282449A] | 100 | 100 | 100 | 12 | 0 | 0 | 0 | 100 | 100 | 100 | 100 | 100 | 100 | 96 | 100 | 100 | 100 | 100 | 100 | 100 |
| O=C1Nc2ccc(C(=O)c3ccco3)cc2C1=Cc1cc(Cl)c(O)c(Cl)c1 [GW406108X] | 100 | 89 | 98 | 63 | 83 | 87 | 100 | 100 | 94 | 94 | 100 | 100 | 100 | 66 | 100 | 100 | 99 | 100 | 75 | 100 |
| C/C(Nc1ccc(S(N)(=O)=O)cc1)=C1/C(=O)Nc2ccccc21 [GW335962X] | 100 | 89 | 86 | 93 | 100 | 74 | 100 | 91 | 100 | 93 | 100 | 100 | 100 | 88 | 93 | 88 | 84 | 86 | 93 | 100 |
| O=C(Nc1n[nH]c2nc(-c3ccc(O)cc3)c(Br)cc12)C1CC1 [SB-725317] | 100 | 100 | 100 | 57 | 80 | 32 | 100 | 100 | 100 | 100 | 100 | 2.4 | 27 | 93 | 100 | 100 | 100 | 100 | 100 | 100 |
| CCn1c(-c2nonc2N)nc2c(C#CC(C)(C)O)nc(OCCNC)cc21.Cl [GSK949675] | 94 | 100 | 100 | 90 | 57 | 79 | 100 | 93 | 90 | 100 | 100 | 100 | 100 | 100 | 100 | 100 | 100 | 100 | 100 | 100 |
| Cl.O=C(Nc1ccc(Oc2ccc3[nH]c(NC(=O)c4ccco4)nc3c2)cc1)Nc1cc(C(F)(F)F)ccc1F [GW683134A] | 31 | 99 | 87 | 3.2 | 79 | 77 | 100 | 100 | 100 | 90 | 100 | 100 | 34 | 89 | 100 | 92 | 100 | 64 | 36 | 69 |
| Cl.O=C(O[C@H]1CN[C@H](C#Cc2cc3ncnc(Nc4ccc5c(cnn5Cc5ccccc5)c4)c3s2)C1)N1CCOCC1 [GSK200398A] | 100 | 100 | 96 | 100 | 0 | 10 | 0 | 100 | 100 | 100 | 99 | 89 | 90 | 88 | 96 | 94 | 95 | 100 | 100 | 86 |
| C[C@@H](Oc1cc(-n2cnc3ccc(OC4CCN(C)CC4)cc32)sc1C(N)=O)c1ccccc1Cl [GSK579289A] | 77 | 95 | 100 | 75 | 79 | 85 | 90 | 59 | 100 | 97 | 98 | 96 | 100 | 55 | 50 | 100 | 85 | 67 | 89 | 61 |
| COc1cc2ncn(-c3cc(O[C@H](C)c4ccccc4Cl)c(C(N)=O)s3)c2cc1OC [GSK237701A] | 90 | 92 | 85 | 16 | 100 | 89 | 63 | 100 | 100 | 82 | 100 | 100 | 84 | 88 | 100 | 100 | 95 | 65 | 58 | 63 |
